Source: PubChem BioAssay
Sampled rows, rich in hits. Any-hit rate of the full collection: about 9.2%.
USP17 inh: human USP17-like deubiquitinase inhibition | purified USP17, Ub-rhodamine cleavage fluorescence, 3 h | inhibition, % at 50 µM | 47,000 tested, 6.5% active | AID 1645855
USP7 inh: blocks human USP7 ubiquitin-rhodamine cleavage; AID 1645854; 47,000 tested, 0.3% active; purified USP7, Ub-rhodamine cleavage fluorescence; Q93009; inhibition, % at 20 µM
OTUD3 inh: human OTUD3 deubiquitinase inhibition; purified OTUD3, Ub-rhodamine fluorescence, 2 h; inhibition, % at 25 µM; 47,000 tested, 0.7% active
USP8 block: blocks human USP8 ubiquitin-rhodamine cleavage; 47,000 tested, 4.2% active; P40818; inhibition, % at 20 µM; purified USP8, Ub-rhodamine cleavage fluorescence, 30 min
Target sequence (P40818 whole entry, looked up): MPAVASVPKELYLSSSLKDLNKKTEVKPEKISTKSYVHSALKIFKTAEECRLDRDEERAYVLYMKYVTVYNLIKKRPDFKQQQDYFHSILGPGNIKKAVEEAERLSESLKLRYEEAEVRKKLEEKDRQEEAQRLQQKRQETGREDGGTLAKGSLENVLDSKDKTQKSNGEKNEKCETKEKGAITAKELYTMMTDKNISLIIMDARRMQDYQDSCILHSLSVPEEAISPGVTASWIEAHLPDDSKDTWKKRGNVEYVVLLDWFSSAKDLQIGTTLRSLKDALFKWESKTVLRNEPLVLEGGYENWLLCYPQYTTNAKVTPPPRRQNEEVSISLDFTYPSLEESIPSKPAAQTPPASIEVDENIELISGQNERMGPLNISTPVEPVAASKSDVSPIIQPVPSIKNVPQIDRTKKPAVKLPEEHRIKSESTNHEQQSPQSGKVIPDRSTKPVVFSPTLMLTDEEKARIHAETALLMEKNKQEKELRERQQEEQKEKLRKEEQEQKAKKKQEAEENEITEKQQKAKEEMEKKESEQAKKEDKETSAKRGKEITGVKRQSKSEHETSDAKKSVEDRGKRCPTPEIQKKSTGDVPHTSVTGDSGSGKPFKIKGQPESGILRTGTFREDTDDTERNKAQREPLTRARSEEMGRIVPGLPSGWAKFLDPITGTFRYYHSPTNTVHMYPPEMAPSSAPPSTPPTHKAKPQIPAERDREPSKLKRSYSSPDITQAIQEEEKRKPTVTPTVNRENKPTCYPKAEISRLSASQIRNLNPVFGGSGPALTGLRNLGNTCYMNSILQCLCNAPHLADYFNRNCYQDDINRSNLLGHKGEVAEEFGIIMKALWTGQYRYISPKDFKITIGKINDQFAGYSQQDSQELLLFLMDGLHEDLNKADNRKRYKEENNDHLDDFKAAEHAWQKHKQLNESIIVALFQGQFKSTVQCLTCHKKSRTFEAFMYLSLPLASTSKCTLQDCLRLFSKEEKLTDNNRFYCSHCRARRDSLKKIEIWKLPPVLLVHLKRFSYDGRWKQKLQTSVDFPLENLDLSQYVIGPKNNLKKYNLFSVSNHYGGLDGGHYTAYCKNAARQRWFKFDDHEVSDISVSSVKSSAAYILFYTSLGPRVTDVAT
USP10 inh: human USP10 deubiquitinase inhibition | purified USP10, Ub-rhodamine fluorescence, 60 min | AID 1645856 | inhibition, % at 20 µM | 47,000 tested, 1.1% active | Q14694
UCHL1 block: human UCHL1 deubiquitinase inhibition. AID 1645859. 47,000 tested, 0.2% active. purified UCHL1, Ub-rhodamine cleavage fluorescence. inhibition, % at 20 µM. P09936
* marks the source's active call; other numbers are inactive results; . = no result given. Rule as the data show it: active = inhibition above about 30%; inactive = the rest.

SMILES	USP17 inh	USP7 inh	OTUD3 inh	USP8 block	USP10 inh	UCHL1 block
Cc1cc(-c2cnc(NCCCn3ccnc3)nc2-c2ccco2)on1	10	-16	3	11	1	1
Cc1nc2ccc(C(=O)Nc3cc(Cl)cc4cccnc34)cc2nc1C	63*	-9	9	87*	-7	4
Cc1cccc(NC(=O)c2ccc(N3C(=O)C(C)CS3(=O)=O)cc2)c1C (configuration not stated)	34*	5	3	3	6	2
CCN1CCN(c2nc3ccccn3c(=O)c2/C=C(\C#N)c2nc3ccccc3[nH]2)CC1	-35	-21	-66	-61	-5	-20
O=[N+]([O-])c1ccc2c(c1)nc1n2CCN(Cc2ccco2)C1	61*	2	22	13	9	9
CCCn1cc(C(=O)N2CCC3(CC2)CC2(CO3)Nc3ccccc3-n3cccc32)c(C)n1 (configuration not stated)	67*	-4	7	94*	-3	7
COc1ccc(Cc2nnc(Nc3ccccc3)[nH]c2=O)cc1	8	4	11	51*	3	-1
Cc1sc2nc(CN3CCCC3)nc(Oc3ccc(-c4nnco4)cc3)c2c1C	-36	-26	-71	-2	-6	-18
Cn1ncc2c(Nc3ccc(Cl)cc3)nc(NCCc3ccccc3)nc21	36*	5	-7	-1	0	3
Cc1ccc(S(=O)(=O)N2CCC3(CC2)NC(=O)c2ccccc2N3)c(C)c1	62*	9	1	4	4	0
COc1ccc(Sc2cc3c(cc2NC(=O)c2ccccc2F)n(C)c(=O)n3C)cc1	19	2	-28	-15	-9	-6
Cc1nc2c(-c3ccc(Cl)cc3)c[nH]n2c(=O)c1Cc1ccccc1	-12	-21	11	-126	65*	12
CCn1c(CCNC(=O)Cc2ccccc2)nc2ccccc21	-2	-3	0	1	0	-1
O=C(Cn1cnn2cc3c(c2c1=O)CCCC3)N1CCCC1	-4	0	0	7	-1	0
Cc1ccc(NC(=O)COc2ccc(-c3nc(C(C)C)no3)cc2)c(F)c1	37*	5	10	21	12	-1
O=C(Cn1ccc2ccc(N3CCOCC3)nc21)NCc1cccc(F)c1	-159	-135	-191	-250	0	-68
CC(NC(=O)Cc1cc(-c2ccc(F)cc2)on1)c1ccccc1 (configuration not stated)	31*	7	8	13	2	1
COc1ccccc1NC(=O)c1ccc(-c2csc(C)n2)cc1	41*	2	2	1	0	2
COc1ccccc1OCc1nnc(SCC(=O)c2ccc(F)cc2)n1C	0	-4	0	-7	-1	0
C/C=C/C=C/[C@@H]1Cc2cc(O)cc(O)c2O1	97*	-76	87*	74*	33*	61*
COc1ccc2ncc3c(-c4ccc(C)cc4)nn(-c4ccc(F)cc4)c3c2c1	57*	1	-7	0	2	0
CN1CC(=O)N(C2CCNC2)Cc2c(NC3CCCCC3)ncnc21 (configuration not stated)	-50	-3	-6	-6	0	-3
CCOC(=O)c1ccc(NC(=O)c2ccc(S(=O)(=O)N3CCc4ccccc4C3)cc2)cc1	33*	9	9	10	13	3
O=C(Cc1ccccc1)N1CCc2nc(C(=O)N3CCCCC3)sc2CC1	0	2	1	-10	1	4
O=C(NCc1ccc(-c2nc3cnccc3o2)cc1)c1ccccc1Br	68*	4	13	15	-5	2
SMILES	USP17 inh	USP7 inh	OTUD3 inh	USP8 block	USP10 inh	UCHL1 block
O=C(Cn1nc2c3c4c(sc3ncn2c1=O)CCCCC4)Nc1ccc(Cl)cc1F	70*	22	15	92*	15	6
O=C(N[C@@H]1C[C@@H](Oc2cccc(F)c2)[C@H](O)[C@H]1N1CCOCC1)c1cocn1	17	5	15	-57	1	1
O=C(Cn1c(=O)n(CC2CCC(C(=O)NC3CCCC3)CC2)c(=O)c2ccccc21)NCc1ccco1 (configuration not stated)	54*	8	58*	-15	27	10
CCOC(=O)CSc1nc2nccnc2c(=O)n1Cc1ccccc1	-10	1	11	-26	-5	0
Cc1nc2c(c(=O)c3ccccc3n2C)c(=O)n1Cc1ccco1	12	-12	15	-10	-7	-1
Cc1ccc(C)c(NC(=O)CSc2nnc(Cc3cccc4ccccc34)n2C)c1	-13	-5	2	-18	0	1
